The results in this text go back to PubChem BioAssay (NCI).

Where “and” joins values, the source holds several entries; their conditions need not be identical. Equal entries are not always repeated. This is part of a sample that, as a whole, favours compounds with a hit. Of some 83,000 tested, about 20% had one in any assay.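 A percent growth of 40 corresponds to 60% growth inhibition; 0 means no net growth; -100 means all cells died. Active threshold: below 10.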 Calls of active or inactive are those of the source.

Test systems include NCI-H23 lung; NCI-H226 lung; NCI-H322M lung; HOP-62 NSCLC; NCI-H460 lung; HOP-92 NSCLC; NCI-H522 lung; 786-0 renal; COLO 205 colon; DU-145 prostate; K-562 leukemia; MALME-3M melanoma; MDA-MB-231 breast; RXF 393 renal; SF-268 CNS; SF-295 CNS; SF-539 CNS; UACC-257 melanoma; M14 melanoma; A549/ATCC NSCLC.
What all share (assay): NCI-60 one-dose screen, 48 h (100 = growth as untreated, 0 = no growth, -100 = all killed)
Common to all, as to conditions: 10 µM unless noted

In the case of `CCc1ccccc1-n1[nH]c(C)c(C=N)c1=O`, the growth is 102% (inactive) in the assay on NCI-H23 lung; 89% (inactive) in the assay on NCI-H226 lung; 106% (inactive) with NCI-H322M lung; 135% (inactive) in the assay on HOP-62 NSCLC; 109% (inactive) in the assay with NCI-H460 lung; 98.6% (inactive) with HOP-92 NSCLC. The growth in the assay with NCI-H522 lung was 102% (inactive); in the assay with 786-0 renal, 112% (inactive); in the assay on COLO 205 colon it was 120% (inactive); in the assay with DU-145 prostate it was 118% (inactive); in the assay on K-562 leukemia, 96.5% (inactive); with MALME-3M melanoma it was 94.4% (inactive). Moreover, the growth was 106% (inactive) in the assay with MDA-MB-231 breast; 103% (inactive) with RXF 393 renal; 114% (inactive) in the assay on SF-268 CNS; 99.3% (inactive) with SF-295 CNS; 100% (inactive) in the assay on SF-539 CNS; 116% (inactive) in the assay on UACC-257 melanoma. In addition, in the assay with M14 melanoma, the growth is 109% (inactive).

On to `Cc1cnc(N)s1`, for which the growth in the assay on NCI-H23 lung is 97.5% (inactive); in the assay with NCI-H226 lung it was 90.6% (inactive); with NCI-H322M lung it was 99.6% (inactive); in the assay on HOP-62 NSCLC it was 78.3% (inactive); in the assay with NCI-H460 lung, 105% (inactive); in the assay on HOP-92 NSCLC it was 91.3% (inactive). Besides, the growth with NCI-H522 lung is 77.9% (inactive); with 786-0 renal it was 106% (inactive); with COLO 205 colon it was 102% (inactive); in the assay on DU-145 prostate, 106% (inactive); with K-562 leukemia it was 92.9% (inactive); in the assay on MALME-3M melanoma it was 98.1% (inactive). The growth in the assay with MDA-MB-231 breast was 91.6% (inactive); with RXF 393 renal, 105% (inactive); in the assay with SF-268 CNS, 93.8% (inactive); with SF-295 CNS it was 98.3% (inactive); in the assay on SF-539 CNS, 103% (inactive); in the assay on UACC-257 melanoma, 84.4% (inactive). In the assay with M14 melanoma, the growth is 91.9% (inactive).

Regarding `CCOC(=O)C(N)Cc1cc(I)c(O)c(I)c1` (stereo unspecified), the growth was 99.5% (inactive) and 102% (inactive) in the assay with NCI-H23 lung; 91.6% (inactive) and 96.6% (inactive) in the assay with NCI-H226 lung; 113% (inactive) and 106% (inactive) in the assay with NCI-H322M lung; 106% (inactive) and 113% (inactive) in the assay on HOP-62 NSCLC; 109% (inactive) and 115% (inactive) in the assay with NCI-H460 lung; 102% (inactive) and -3.49% (active) in the assay on HOP-92 NSCLC. In addition, the growth was 108% (inactive) and 90.7% (inactive) in the assay with NCI-H522 lung; 99.7% (inactive) and 105% (inactive) in the assay on 786-0 renal; 108% (inactive) and 110% (inactive) in the assay with COLO 205 colon; 109% (inactive) and 107% (inactive) in the assay on DU-145 prostate; 105% (inactive) with K-562 leukemia; 115% (inactive) in the assay on MALME-3M melanoma. Also, the growth in the assay with MDA-MB-231 breast was 104% (inactive) and 97.5% (inactive); with RXF 393 renal, 105% (inactive) and 112% (inactive); in the assay on SF-268 CNS, 99% (inactive) and 100% (inactive); in the assay with SF-295 CNS, 115% (inactive) and 124% (inactive); in the assay with SF-539 CNS, 115% (inactive) and 102% (inactive); with UACC-257 melanoma, 108% (inactive). In the assay with M14 melanoma, the growth is 105% (inactive) and 104% (inactive).

For `NC1=NC(c2ccccc2)N=C(Nc2ccccc2)N1` (stereo unspecified), the growth in the assay with NCI-H23 lung is 79.5% (inactive) and 66.5% (inactive); in the assay on NCI-H226 lung, 81.7% (inactive) and 52.5% (inactive); with NCI-H322M lung it was 91.5% (inactive) and 84.7% (inactive); with HOP-62 NSCLC, 78.1% (inactive) and 74.8% (inactive); in the assay with NCI-H460 lung it was 103% (inactive) and 95% (inactive); in the assay on HOP-92 NSCLC, 81% (inactive) and 89.1% (inactive). Besides, the growth in the assay with NCI-H522 lung is 83.8% (inactive) and 110% (inactive); with 786-0 renal it was 93.3% (inactive) and 101% (inactive); in the assay with COLO 205 colon it was 91.7% (inactive) and 63.4% (inactive); with DU-145 prostate, 105% (inactive) and 100% (inactive); in the assay with K-562 leukemia, 53.4% (inactive) and 65.1% (inactive); in the assay on MALME-3M melanoma, 84.9% (inactive) and 53.8% (inactive). Further, the growth in the assay with MDA-MB-231 breast is 101% (inactive) and 74.6% (inactive); in the assay on RXF 393 renal, 91.5% (inactive); in the assay on SF-268 CNS, 49.2% (inactive) and 54% (inactive); in the assay with SF-295 CNS, 87.5% (inactive) and 83.6% (inactive); in the assay with SF-539 CNS, 84.8% (inactive) and 55.2% (inactive); with UACC-257 melanoma, 91.9% (inactive) and 108% (inactive). Moreover, in the assay on M14 melanoma, the growth is 81.9% (inactive) and 75.9% (inactive).

As to `COC(=O)c1ccccc1Cl`, the growth in the assay with NCI-H23 lung is 103% (inactive); with NCI-H226 lung it was 101% (inactive); in the assay with NCI-H322M lung, 97.4% (inactive); in the assay on HOP-62 NSCLC, 98.3% (inactive); with NCI-H460 lung, 106% (inactive); in the assay with HOP-92 NSCLC, 85.3% (inactive). For the same compound, the growth with NCI-H522 lung was 102% (inactive); with A549/ATCC NSCLC, 99.4% (inactive); in the assay on 786-0 renal it was 102% (inactive); with COLO 205 colon, 102% (inactive); in the assay with DU-145 prostate, 106% (inactive); in the assay on K-562 leukemia, 8.26% (active). Further, the growth is 95% (inactive) with MALME-3M melanoma; 111% (inactive) in the assay on MDA-MB-231 breast; 121% (inactive) in the assay with RXF 393 renal; 98.9% (inactive) with SF-268 CNS; 92.1% (inactive) with SF-295 CNS; 93.5% (inactive) in the assay on SF-539 CNS. Moreover, the growth in the assay on UACC-257 melanoma and in the assay with M14 melanoma was 102% (inactive) each time.
